From ChEMBL document CHEMBL3988442, “University of Dundee, Small-Polar-MMV Screening Library” (2021) come the findings set out here.

For this experiment, the system named is Trypanosoma brucei. Briefly: Trypanosoma brucei 72 hour study. Set-up: scale not given: in the data most compounds retested in dose-response had high values. In kind it is functional, organism-based.

Structures are written as SMILES. Hit rate of the full screen: of about 66,000 compounds, about 960 (1.5%) showed an effect of 50% or more. The full list was thinned out, with strong results kept by preference.

As to `Cc1nn(C)c(N2CCOCC2)c1CNC1CCc2cc(F)ccc21.Cl` (centres undefined), the “Percent Effect” value (30.3 µM, […]) was found to be 2.572%.
`O=C(c1ccccn1)N1CCCC(c2cc(C(F)F)n3ncnc3n2)C1` (centres undefined): the “Percent Effect” value (30.3 µM, […]) is -6.514%.
With `CN(C)CCn1c2c(ccc1=O)CCN(C(=O)c1cccs1)CC2.O=C(O)C(F)(F)F`, where the note is “30.3 µM, […]”, the “Percent Effect” value is recorded as -37.11%.
In the case of `CC(C)NC(=O)CC1COC2(CCN(Cc3ccco3)CC2)C1` (centres undefined), where the note is “30.3 µM, […]”, the “Percent Effect” value is listed as -14.26%.
`Cn1ccc(C(=O)NC2CCC23CCN(Cc2ccc(F)cc2)CC3)c1.O=C(O)C(F)(F)F` (centres undefined): the “Percent Effect” value (30 µM, 30.03 µM) was 3.839%.
Same read-out and setting: the same measure for `CC(C)Nc1nc(N2CCCC2)nc2c1CN(C(C)C)CC2`: 99.66%.
On to `CC(C)Nc1nc(N2CCCC2)nc2c1CCN(S(C)(=O)=O)CC2.O=C(O)C(F)(F)F.O=C(O)C(F)(F)F`, for which the “Percent Effect” value (30.3 µM, […]) is -7.363%.
Same read-out and setting: the same measure for `CC(C)CCN1CCc2nc(N3CCOCC3)nc(NC(C)C)c2C1`: 99.5%.
On to `CC(C)Nc1nc(N2CCOCC2)nc2c1CN(CC(=O)N(C)C)CC2`, for which the “Percent Effect” value (30 µM, 30.03 µM) is recorded as -12.25%.
On to `CC(C)Nc1nc(N2CCCC2)nc2c1CN(S(C)(=O)=O)CC2`, for which the “Percent Effect” value (30.3 µM, […]) is reported as -6.542%.
On to `CC(C)CC(=O)N1CCc2nc(N3CCOCC3)nc(NC(C)C)c2C1`, for which the “Percent Effect” value (30 µM, 30.03 µM) is 21.8%.
For the compound `COCCC(=O)N1CCc2nc(N3CCOCC3)nc(NC(C)C)c2C1`, for the setting “30.3 µM, […]”, the “Percent Effect” value was -26.7%.
The same measure, in the same setting: the same measure for `CCC(C)N1CCc2nc(N3CCCC3)nc(NC(C)C)c2C1` (centres undefined): 80.67%; for `CCCN1CCc2nc(N3CCOCC3)nc(NC(C)C)c2C1`: -24.43%.
Still for that read-out and setting: the same measure for `CCN1CCc2nc(N3CCOCC3)nc(NC(C)C)c2C1`: -20.31%.
The same measure, in the same setting: then `CC(C)Nc1nc(N2CCCC2)nc2c1CN(c1ncc(F)cn1)CC2`, with 99.94%; and `CC(C)Nc1nc(N2CCCC2)nc2c1CN(C)CC2`, with -8.686%.
In the case of `COc1ccc(Oc2cc(CN)ccn2)cc1`, for the setting “30 µM, 30.03 µM”, the “Percent Effect” value was -27.14%.
In the case of `O=C1N(c2ccsc2)CCC12CCCN(c1ncc(F)cn1)C2` (centres undefined), for the setting “30.3 µM, […]”, the “Percent Effect” value came to 6.515%.
`CC(C)(C)n1ncc(NCCc2ccccc2C(F)(F)F)c(Cl)c1=O`: the “Percent Effect” value (30 µM, 30.03 µM) was -22.16%.
Turning to `COC(C)(C)C(=O)N1CCC(c2cc(CN(C)C)n(C)n2)CC1.Cl`, the “Percent Effect” value (30.3 µM, […]) is listed as -10.49%.
For `Cc1ccc(CN2Cc3c(cnn3C)C(COCC3CC3)C2)s1` (centres undefined), the “Percent Effect” value (30 µM, 30.03 µM) came out at 38.62%.
For the compound `CC(C)=CCN1C(=O)[C@H]2CC[C@@H]1CN(C(=O)CCc1nc(Cl)n[nH]1)C2`, the “Percent Effect” value (30 µM, 30.03 µM) is -4.584%.
On the same count and under the same terms, then `COC(=O)CN1CC2(CCNCC2)COc2ccccc2S1(=O)=O.O=C(O)C(F)(F)F`, with -19.66%; and `Br.CCOc1ccc(Br)cc1C1CCCN1` (centres undefined), with -44.26%; and `CC(C)OCCCN(CC(=O)N1CCNCC1)C(=O)c1ccc(F)cc1.O=C(O)C(F)(F)F`, with -6.979%.
The same measure, in the same setting: then `Cc1nc(CN2CCc3nc(N4CCCC4)nc(NC(C)C)c3C2)cs1`, with 98.38%.
On the same count and under the same terms, the same measure for `Cc1nc(CN2CCc3nc(NC(C)C)nc(C)c3C2)cs1`: 1.176%; for `CC(C)Nc1nc(N2CCOCC2)nc2c1CN(Cc1ccoc1)CC2`: 8.067%.
Regarding `CN(CCOc1ccc(Cl)cc1)Cc1ccc(S(=O)(=O)N(C)C)o1`, under “30 µM, 30.03 µM”, the “Percent Effect” value is on record as -22.42%.
Still for that read-out and setting: the same measure for `Cn1nc(-c2ccc(Cl)cc2)c(Br)c1C(=O)O`: -21.18%.
Turning to `Cc1cccc(CN2C(=O)CCC23CCN(C(=O)N2CCCC2)CC3)n1.O=C(O)C(F)(F)F`, the “Percent Effect” value (30.3 µM, […]) is -18.36%.
Consider `Cc1cc(NCc2cccnc2)n2nc(C)cc2n1`, for which the “Percent Effect” value (30 µM, 30.03 µM) is listed as 51.67%.
The same measure, in the same setting: then `Cc1cc(NCc2ccc(CO)cc2)n2nc(C)cc2n1`, with 21.61%; and `Cc1cc(NCc2ccc(O)cc2)n2nc(C)cc2n1`, with 9.404%.
For `COCCN1CCc2ncnc(-c3ccccc3)c2CC1.O=C(O)C(F)(F)F`, the “Percent Effect” value (30.3 µM, […]) is -87.22%.
Still for that read-out and setting: then `NC(=O)c1cccc(OCC(=O)NS(=O)(=O)c2ccc3c(c2)CCC3)c1`, with -4.37%; and `CN(Cc1ccco1)C(=O)Nc1cccnc1N1CCCC1`, with 18.63%.
Turning to `CN(Cc1ccsc1)C(=O)Nc1cccnc1N1CCCC1`, the “Percent Effect” value (30 µM, 30.03 µM) is given as -52.54%.
Regarding `CCc1ncc(CN(C)C(=O)Nc2cccnc2N2CCCC2)s1`, the “Percent Effect” value (30 µM, 30.03 µM) is reported as 50.09%.
With `O=C(O)C(F)(F)F.O=C(c1cc[nH]n1)N1CCC2(CC1)CC(Oc1cccnc1)CO2` (centres undefined), the “Percent Effect” value (30 µM, 30.03 µM) is -3.949%.
`COc1cc(CNC(=O)CNc2cc(Cl)ccc2OC)ccn1`: the “Percent Effect” value (30 µM, 30.03 µM) is reported as -27.18%.
For the compound `COc1ccc(Cl)cc1NCC(=O)NCCNc1ncccn1`, the “Percent Effect” value is on record as -3.8% (30.3 µM, […]) and -45.51% (10 mM, 10 mM as filed; unlikely as a test dose).
Regarding `COc1ccc(Cl)cc1NCC(=O)NCc1cccnc1OC`, the “Percent Effect” value is recorded as 74.82% (30.3 µM, […]) and -40.14% (10 mM, 10 mM as filed; unlikely as a test dose).
With `CS(=O)(=O)NCc1nnc2n1CCN(Cc1cccs1)CC2.O=C(O)C(F)(F)F`, under “30.3 µM, […]”, the “Percent Effect” value was -150.1%.
Turning to `Cc1ccc(N2CCC3(CC2)COCCN(c2nccs2)C3)nn1.O=C(O)C(F)(F)F.O=C(O)C(F)(F)F`, the “Percent Effect” value (30 µM, 30.03 µM) is listed as -12.93%.
Take `CCS(=O)(=O)N1CCC2(CC1)COC(COc1cccnc1)C2.O=C(O)C(F)(F)F` (centres undefined): under “30.3 µM, […]”, the “Percent Effect” value is listed as 1.349%.
Turning to `O=C(c1ccccn1)N1CCC2(CC1)COC(COc1cccnc1)C2` (centres undefined), the “Percent Effect” value (30 µM, 30.03 µM) worked out at 52.19%.
In the case of `O=C(O)C(F)(F)F.O=C(c1ccccn1)N1CCC2(CC1)COC(COCC1CC1)C2` (centres undefined), under “30 µM, 30.03 µM”, the “Percent Effect” value is recorded as 39.74%.
For the compound `CCOCC1CC2(CCN(C(=O)c3ccccn3)CC2)CO1.O=C(O)C(F)(F)F` (centres undefined), for the setting “30.3 µM, […]”, the “Percent Effect” value is on record as 13.92%.
With `Cc1ccc(C(=O)N2CCC3(CC2)COC(COc2ccccn2)C3)o1.O=C(O)C(F)(F)F` (centres undefined), the “Percent Effect” value (30.3 µM, […]) worked out at 15.32%.
As for `Cc1ccc(C(=O)N2CCC3(CC2)COC(COc2cccnc2)C3)o1.O=C(O)C(F)(F)F` (centres undefined), the “Percent Effect” value (30 µM, 30.03 µM) is given as 51.84%.
With `O=C(O)C(F)(F)F.O=C([C@H]1CCCO1)N1CCCC2(COCCN(c3ccccc3)C2)C1` (some centres undefined), the “Percent Effect” value (30.3 µM, […]) was -14.49%.
For the compound `c1ccc(C(CC2CN(Cc3c[nH]cn3)CCO2)c2ccccc2)cc1` (centres undefined), where the note is “30.3 µM, […]”, the “Percent Effect” value stood at 18.17%.
Turning to `CC(=O)N1C[C@@H](c2ccsc2)[C@@H]2CN(Cc3ccccc3C)CC[C@@H]21`, the “Percent Effect” value (30.3 µM, […]) was -10.13%.
As to `COC(=O)NCc1cc2n(n1)CCCN(C(C)=O)C2`, for the setting “30 µM, 30.03 µM”, the “Percent Effect” value is given as 54.27%.
The same measure, in the same setting: the same measure for `CC(=O)N1CCCn2nc(CNC(=O)N3CCCCC3)cc2C1`: -45.6%.
The same measure, in the same setting: the same measure for `CC(=O)N1CCCn2nc(CNS(=O)(=O)N3CCCCCC3)cc2C1`: -5.109%; for `O=C(c1cccs1)N1CCC2(C1)c1ccccc1S(=O)(=O)N2CC1CC1` (centres undefined): 16.77%; for `CSCC(=O)NC(Cc1ccc(C)cc1)c1ccccn1` (centres undefined): -45.46%.
On the same count and under the same terms, the same measure for `CCCC(=O)NC(Cc1ccc(C)cc1)c1ccccn1` (centres undefined): -30.99%; for `Cc1ccc(CC(NC(=O)CN(C)C2CC2)c2ccccn2)cc1` (centres undefined): 99.62%.
